In experiment [1] the target is Calcium and integrin-binding protein 1 (Homo sapiens) (UniProt Q99828). Description: Primary qHTS for Identification of Calcium Integrin Binding Protein 1 (CIB1) Competitor (AID 1508620).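 Also: GST tagged CIB1 binding a fluorescein labelled alphaIIb integrin peptide tracer; top concentration of the series differs between compounds.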 The procedure, abridged: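 Fluorescence polarization competition: CIB1-GST (1 uM final) preincubated with compound 15 min at room temperature, then FITC-labeled alphaIIb peptide (100 nM final) added for another 15 min. Polarization read at Ex 480/Em 540.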

Experiment [2] in a line: Primary qHTS for small molecule stabilizers of the endoplasmic reticulum resident proteome: Secreted ER Calcium Modulated Protein (SERCaMP) assay (AID 1508630). The method in brief:
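The SH-SY5Y reporter protocol was run at 3 concentrations up to 38.3 uM (primary) or 11 concentrations (follow-up): 16 h compound, 100 nM thapsigargin for 4 h, then extracellular luciferase luminescence.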

Experiment [3] has as its target Cytochrome P450 2D6 (Homo sapiens) (UniProt P10635). The experiment is described as follows: Cytochrome P450 family 2 subfamily D member 6 (CYP2D6) small molecule antagonists: luciferase biochemical (cell-free) qHTS assay (AID 1645840; active = well fitted curve in the direction sought with a large enough effect in the repeat runs; an effect the other way counts as inactive or inconclusive; also: nearly all actives have a fitted effect of over 55% in size; also: potency is read from the fitted curve at half-maximal effect). The method in brief:
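P450-Glo CYP2D6 system: proluciferin substrate converted by enzyme to luciferin, read by luminescence proportional to activity. Enzyme-substrate mix with compound 10 min at room temperature, then NADPH regeneration 1 h before detection reagent.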

Experiment [4] deals with Cytochrome P450 2C9 (Homo sapiens) (UniProt P11712). Description: Cytochrome P450 family 2 subfamily C member 9 (CYP2C9) small molecule antagonists: luciferase biochemical (cell-free) qHTS assay (AID 1645842; active = well fitted curve in the direction sought with a large enough effect in the repeat runs; an effect the other way counts as inactive or inconclusive; also: nearly all actives have a fitted effect of over 55% in size; also: potency is read from the fitted curve at half-maximal effect). The method in brief:
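P450-Glo CYP2C9 system: proluciferin substrate with enzyme in mix containing 0.4% BSA, 10 min at room temperature, then NADPH regeneration solution added and incubated 1 h at 37C. Detection reagent stopped reaction; luminescence read after 20 min as RLU.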

The nature of experiment [5]: Primary qHTS for inhibitors of nuclear receptor binding SET domain protein 2 (NSD2) in an isogenic RCH-ACV NSD2 p.E1099K mutant (9B) (AID 1645876). Also: potency is read from the fitted curve at half-maximal effect; nearly all actives have a fitted effect of over 70% in size.
Experiment [6] is described as follows: Primary qHTS for inhibitors of nuclear receptor binding SET domain protein 2 (NSD2) in an RCH-ACV wild type WT cells (2C) (AID 1645877). Also: potency is read from the fitted curve at half-maximal effect; nearly all actives have a fitted effect of over 70% in size.
Experiment [7] deals with N-terminal Xaa-Pro-Lys N-methyltransferase 1 (Homo sapiens) (UniProt Q9BV86). Description: Confirmatory qHTS for Inhibitors of N-terminal methyltransferase 1 (NTMT1): MTaseGlo Assay (AID 1645874). Also: potency is read from the fitted curve at half-maximal effect; nearly all actives have a fitted effect of over 65% in size. The note with it: NTMT1 enzyme, MTase-Glo SAH luminescence. The method in brief:
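Enzyme mix (125 nM NTMT1, 100 uM SAM) + compound, 15 min RT; + 1 uM SPKRIA, 30 min RT, dark; MTase-Glo reagent 30 min, detection solution 30 min; luminescence. % inhibition vs no-enzyme/DMSO controls, 4-parameter Hill fit.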

Experiment [8] deals with Catechol O-methyltransferase (Homo sapiens) (UniProt P21964). Description: Confirmatory Screen for Target Class Profiling of Small Molecule Inhibitors of Methyltransferases (AID 1745852; calls by dose curve; also: potency is read from the fitted curve at half-maximal effect). Conditions: MTase-Glo luminescence, SAH detection, recombinant enzyme; measured here: COMT max response; stronger effect = lower value.
Experiment [9] has as its target Guanidinoacetate N-methyltransferase (Homo sapiens) (UniProt Q14353). The description is as above. Conditions: activity change, negative = inhibition: at 57.3 µM (top of the series).
Experiment [10] concerns the target Nicotinamide N-methyltransferase (Homo sapiens) (UniProt P40261). The description is as above. The note with it: MTase-Glo luminescence, SAH detection, recombinant enzyme; measured here: NNMT max response; stronger effect = lower value.

Drawing on PubChem BioAssay (NCATS), this text covers Potency, outcome and activity for 25 molecules.

Structures are written as SMILES. Values joined by “and” are separate entries in the source; they are usually repeats but may differ in a detail not shown here. Identical values can stand only once. Inconclusive results are not listed. Entries that show only a call come without a potency. Active and inactive are the calls of the source. Unless noted, calls follow the shape of the dose curve; as a rule, active = well fitted curve in the direction sought with a large enough effect; inconclusive = small, poorly fitted or top-dose-only effect, or another doubt; inactive = no such curve, though single readings can be large; an effect the other way counts as inactive or inconclusive.

Sequence of Cytochrome P450 2C9 (Homo sapiens) (P11712 whole entry, looked up): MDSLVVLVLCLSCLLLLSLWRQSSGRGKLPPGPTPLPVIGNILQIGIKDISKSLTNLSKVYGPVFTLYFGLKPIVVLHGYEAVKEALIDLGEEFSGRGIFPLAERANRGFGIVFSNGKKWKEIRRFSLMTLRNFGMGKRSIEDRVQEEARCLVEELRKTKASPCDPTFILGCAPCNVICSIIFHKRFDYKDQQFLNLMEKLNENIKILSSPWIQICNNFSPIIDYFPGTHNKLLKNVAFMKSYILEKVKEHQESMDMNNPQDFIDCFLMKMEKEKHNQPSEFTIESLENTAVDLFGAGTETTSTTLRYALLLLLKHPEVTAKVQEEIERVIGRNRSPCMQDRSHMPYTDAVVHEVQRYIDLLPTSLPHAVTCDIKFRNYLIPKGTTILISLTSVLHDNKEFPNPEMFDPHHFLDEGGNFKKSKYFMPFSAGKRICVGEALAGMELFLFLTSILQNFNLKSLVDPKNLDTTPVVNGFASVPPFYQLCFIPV
Sequence of Calcium and integrin-binding protein 1 (Homo sapiens) (Q99828 whole entry, looked up): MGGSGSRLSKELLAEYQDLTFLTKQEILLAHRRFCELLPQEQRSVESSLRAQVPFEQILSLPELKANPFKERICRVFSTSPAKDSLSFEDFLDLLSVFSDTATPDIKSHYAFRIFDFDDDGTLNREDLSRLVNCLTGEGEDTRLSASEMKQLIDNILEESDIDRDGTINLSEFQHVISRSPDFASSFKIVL
Sequence of Cytochrome P450 2D6 (Homo sapiens) (P10635 whole entry, looked up): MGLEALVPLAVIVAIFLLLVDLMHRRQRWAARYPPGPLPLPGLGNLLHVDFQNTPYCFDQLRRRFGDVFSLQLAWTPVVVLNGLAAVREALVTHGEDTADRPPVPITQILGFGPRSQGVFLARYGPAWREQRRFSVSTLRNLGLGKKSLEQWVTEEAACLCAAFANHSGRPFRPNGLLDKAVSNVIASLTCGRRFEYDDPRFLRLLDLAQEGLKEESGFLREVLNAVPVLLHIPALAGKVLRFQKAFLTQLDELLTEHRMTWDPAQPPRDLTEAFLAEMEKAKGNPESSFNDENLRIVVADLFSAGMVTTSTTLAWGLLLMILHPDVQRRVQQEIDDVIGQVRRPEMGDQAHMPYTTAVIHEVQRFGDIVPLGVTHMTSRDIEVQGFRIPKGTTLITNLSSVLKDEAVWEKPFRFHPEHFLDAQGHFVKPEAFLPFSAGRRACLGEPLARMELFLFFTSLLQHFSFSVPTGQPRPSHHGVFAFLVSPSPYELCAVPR
Sequence of Catechol O-methyltransferase (Homo sapiens) (P21964 whole entry, looked up): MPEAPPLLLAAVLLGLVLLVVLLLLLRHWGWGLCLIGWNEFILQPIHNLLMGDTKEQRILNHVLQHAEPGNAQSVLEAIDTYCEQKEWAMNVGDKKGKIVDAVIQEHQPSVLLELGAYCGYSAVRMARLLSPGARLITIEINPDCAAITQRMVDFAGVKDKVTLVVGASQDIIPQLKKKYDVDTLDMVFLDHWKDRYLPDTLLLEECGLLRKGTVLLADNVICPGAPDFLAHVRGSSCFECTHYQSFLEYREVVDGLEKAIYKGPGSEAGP
Sequence of N-terminal Xaa-Pro-Lys N-methyltransferase 1 (Homo sapiens) (Q9BV86 whole entry, looked up): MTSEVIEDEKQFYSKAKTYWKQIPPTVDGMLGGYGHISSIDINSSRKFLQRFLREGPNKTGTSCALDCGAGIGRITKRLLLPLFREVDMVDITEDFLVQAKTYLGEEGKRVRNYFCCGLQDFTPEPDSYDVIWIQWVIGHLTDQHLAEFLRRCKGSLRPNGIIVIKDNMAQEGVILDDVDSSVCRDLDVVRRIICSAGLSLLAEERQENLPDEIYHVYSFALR
Sequence of Nicotinamide N-methyltransferase (Homo sapiens) (P40261 whole entry, looked up): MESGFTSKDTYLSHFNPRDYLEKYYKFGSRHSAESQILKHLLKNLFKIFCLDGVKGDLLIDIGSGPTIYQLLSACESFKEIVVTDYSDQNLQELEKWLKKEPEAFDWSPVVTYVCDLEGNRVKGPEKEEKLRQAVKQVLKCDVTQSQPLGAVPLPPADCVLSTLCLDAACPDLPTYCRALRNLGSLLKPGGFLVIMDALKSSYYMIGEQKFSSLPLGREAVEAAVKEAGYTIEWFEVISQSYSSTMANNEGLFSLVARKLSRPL

For the molecule `CC(C)N1[N]C(=C2C=c3cc(O)ccc3=N2)c2c(N)ncnc21`, the Potency entry in experiment [1] is “inactive”. The outcome in [2] is “inactive”.
As to `COc1cc(C)c(C=CC(C)=CC=CC(C)=CC(=O)O)c(C)c1C`, the Potency result in [1] and in experiment [3] was “inactive” in each case. Moreover, the outcome in [2] is “inactive”. The Potency in [4] was 23.9 µM (active).
For the molecule `COc1cc([C@@H]2c3cc4c(cc3[C@@H](O[C@@H]3O[C@@H]5CO[C@@H](c6cccs6)O[C@@H]5[C@H](O)[C@@H]3O)[C@H]3COC(=O)[C@H]23)OCO4)cc(OC)c1O`, in experiment [1], the Potency entry is “inactive”. The outcome in experiment [2] is “inactive”.
Take `CCc1c(O)cc(O)c(C(=O)c2ccc(OCCN3CCOCC3)c(OC)c2)c1CC(=O)N(CCOC)CCOC`: the Potency entry in experiment [1] and in experiment [3] was “inactive” each time. Further, the outcome in experiment [2] is “inactive”. Besides, the Potency in [5] was 0.372 µM (active); in experiment [6], 0.148 µM (active).
As for `CON=C(C(=O)N[C@@H]1C(=O)N2C(C(=O)O)=C(Cn3ccc(=N)n3CCO)CS[C@H]12)c1csc(N)n1`, the Potency result in experiment [1] was “inactive”. Besides, the outcome in experiment [2] is “inactive”.
Take `CCCCCCCCCCCCCCCC(=O)OC[C@@H](NC(=O)C(Cl)Cl)[C@H](O)c1ccc([N+](=O)[O-])cc1`: the Potency entry in [1] and in experiment [3] was “inactive” throughout. Moreover, the outcome in experiment [2] was “inactive”. The Potency in experiment [4] was 3.01 µM (active).
In the case of `c1cncc(CN2CCC(n3ncc4c(N5CCOCC5)nc(-c5ccc6[nH]ccc6c5)nc43)CC2)c1`, the Potency result in [1] was “inactive”. Further, in [2], the outcome is “inactive”. Besides, the Potency in experiment [4] is 1.9 µM (active); in experiment [5], 916 nM (active) and 833 nM (active); in experiment [6], 1.15 µM (active) and 1.05 µM (active).
With `O=C(Nc1cc2cc[nH]c2cn1)c1ccccc1`, the Potency entry in experiment [1] is “inactive”. Besides, the outcome in experiment [2] is “inactive”. The Potency in experiment [3] was 13.5 µM (active); in experiment [4], 4.77 µM (active); in [7], 6.31 µM (active); in experiment [5], 12.9 µM (active); in experiment [6], 9.16 µM (active); in experiment [9] it was 19.2 µM (active). The activity in [8] is -83.5%; in experiment [10], -77.9%.
In the case of `COc1ccc(Nc2cc(-c3cnc(N)nc3)nc(N3CCOCC3)n2)cn1`, the Potency result in experiment [1] and in [3] was “inactive” throughout. In addition, the outcome in experiment [2] was “inactive”. For the same molecule, the Potency is 8.49 µM (active) in experiment [4], 0.525 µM (active) in [5] and 0.59 µM (active) in experiment [6].
Consider `CC(C=CC=C(C)C=CC1=C(C)CCCC1(C)C)=CC=CC=C(C)C=CC=C(C)C=CC1=C(C)CCCC1(C)C`, for which, in experiment [1], the Potency entry was “inactive”. In addition, the outcome in experiment [2] was “inactive”.
With `NC(=O)N1CCC(CC(=O)N2CCC([C@H]3c4ncc(Br)cc4CCc4cc(Cl)cc(Br)c43)CC2)CC1`, the Potency entry in [1] was “inactive”. The outcome in experiment [2] was “inactive”. The Potency in experiment [5] was 14.8 µM (active).
Regarding `O=C(O)C(=O)Nc1cccc(C2=NN=N[N]2)c1`, the Potency result in experiment [1] was “inactive”. Also, the outcome in [2] was “inactive”.
For the molecule `CS(=O)(=O)N1CCc2c(-c3cnc(N)nc3)nc(N3CCOCC3)nc21`, the Potency result in experiment [1] and in experiment [3] was “inactive” in each case. In addition, the outcome in experiment [2] was “inactive”. For the same molecule, the Potency is 920 nM (active) and 468 nM (active) in [5]; 459 nM (active) and 468 nM (active) in experiment [6].
With `CC(=O)C1=C(O)C=C2Oc3c(C(C)=O)c(O)c(C)c(O)c3C2(C)C1=O` (stereo not drawn), the Potency entry in experiment [1] is “inactive”. In experiment [2], the outcome is “inactive”.
As for `C[C@H]1O[C@H](O[C@H]2[C@H](O)[C@@H](O)[C@@H](O[C@H]3[C@H](O)[C@@H](O)C(O)O[C@H]3CO)O[C@H]2CO)[C@H](O)[C@@H](O)[C@H]1N[C@H]1C=C(CO)[C@@H](O)[C@H](O)[C@@H]1O` (stereo partly drawn), in experiment [1], the Potency result was “inactive”. In addition, the outcome in experiment [2] is “inactive”.
As for `Cc1cnc(NC(=O)Nc2cc(Br)c(C)cc2OC[C@@H]2CNCCO2)cn1`, in experiment [1], the Potency entry is “inactive”. The outcome in experiment [2] is “inactive”. In addition, the figures for the Potency in experiment [5] and in experiment [6] were 1.05 µM (active) and 0.934 µM (active), respectively.
`COc1cc(CCc2cc(NC(=O)c3ccc(N4C[C@@H](C)N[C@@H](C)C4)cc3)n[nH]2)cc(OC)c1`: in experiment [1], the Potency entry is “inactive”. Also, the outcome in experiment [2] is “inactive”. Further, the values for the Potency in experiment [5] and in [6] were 9.34 µM (active) and 5.9 µM (active), respectively.
`CN(C)CC(=O)N1CCC(c2ccc(NC(=O)c3ncc(C#N)[nH]3)c(C3=CCCCC3)c2)CC1`: the Potency result in experiment [1], in experiment [3] and in [4] was “inactive” throughout. Further, in experiment [2], the outcome was “inactive”. Also, the Potency was 5.8 µM (active) and 11.8 µM (active) in [5]; 10.3 µM (active) and 9.34 µM (active) in [6].
Consider `CCOC(=O)N1CCN([N+]([O-])=NOc2ccc([N+](=O)[O-])cc2C#N)CC1`, for which the Potency entry in experiment [1] and in experiment [3] was “inactive” each time. The outcome in experiment [2] is “inactive”.
For `Nc1ncn([C@@H]2O[C@H](CO)[C@@H](O)[C@@H]2O)c(=O)n1`, the Potency result in experiment [1] was “inactive”. Moreover, in experiment [2], the outcome was “inactive”.
As for `CC(C)n1cnc2c(NCCc3ccc(O)cc3)nc(-c3csc4ccccc34)nc21`, the Potency result in experiment [1] was “inactive”. Further, the outcome in [2] is “inactive”. Also, the Potency in [4] is 2.68 µM (active); in experiment [5], 20.5 µM (active); in experiment [6] it was 26.3 µM (active).
Turning to `CC(C)(O)CC[C@@H](O)[C@](C)(O)[C@H]1CC[C@@]2(O)C3=CC(=O)[C@@H]4C[C@@H](O)[C@@H](O)C[C@]4(C)[C@@H]3CC[C@]12C`, the Potency entry in experiment [1] was “inactive”. Moreover, the outcome in experiment [2] was “inactive”.
As to `Cn1cnc2c(F)c(Nc3ccc(Br)cc3F)c(C(=O)NOCCO)cc21`, the Potency entry in experiment [1] and in [3] was “inactive” each time. Moreover, in experiment [2], the outcome was “inactive”. Besides, in [4], the Potency is 9.52 µM (active).
As to `Oc1ccc([C@@H]2Oc3ccc(O)cc3[C@@H]3CCC[C@@H]32)cc1`, the Potency result in experiment [1] and in experiment [4] was “inactive” throughout. In addition, the outcome in experiment [2] is “inactive”. Also, the Potency is 8.33 µM (active) in [5] and 5.9 µM (active) in experiment [6].
In the case of `N#CC(=C(O)c1ccc(Cl)cc1Cl)c1nc2cc(Cl)ccc2c(=O)[nH]1`, the Potency entry in [1] was “inactive”. The outcome in experiment [2] is “inactive”.
